We go through 17 compounds from PubChem BioAssay (EPA / NIEHS).

Structures are written as SMILES. Inconclusive results are not listed. Calls of active or inactive are those of the source. How the source made its calls, unless noted: active means hit-call score of the fitted dose curve at least 0.9, where 1 is the maximum; inconclusive means response in the unintended direction; inactive means score below 0.9.

Experiment [1] has as its target human Caspase 5 (CASP5), CASP5 (gene 838) (UniProt P51878). Nature of the experiment: NVS_ENZ_hCASP5: NovaScreen (NVS) Enzymatic Assay for human Caspase 5 (CASP5) (AID 2283137). The method, boiled down:
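Loss of fluorescent signal versus DMSO scored for E. coli-derived human CASP5 cleaving a fluorescent substrate, 2 h post-dosing; compounds first tested at 25 uM in duplicate, hits rerun in concentration series with 50 uM top concentration.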

The target in experiment [2] is human Beta-secretase (BACE), BACE1 (gene 23621) (UniProt P56817). In words: NVS_ENZ_hBACE: NovaScreen (NVS) Enzymatic Assay for human Beta-secretase (BACE) (AID 2283140).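 Further: hits are inhibitors that reduce fluorescent substrate signal versus DMSO.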 Summed up: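 Enzyme from SF9 cells was incubated 1 hour with compound and fluorogenic substrate, activity read by fluorescence. Single-concentration duplicates at 25 uM preceded concentration-response follow-up; fitting relative to DMSO baseline.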
Chain of human Beta-secretase (BACE), BACE1 (gene 23621) (P56817 whole entry, looked up): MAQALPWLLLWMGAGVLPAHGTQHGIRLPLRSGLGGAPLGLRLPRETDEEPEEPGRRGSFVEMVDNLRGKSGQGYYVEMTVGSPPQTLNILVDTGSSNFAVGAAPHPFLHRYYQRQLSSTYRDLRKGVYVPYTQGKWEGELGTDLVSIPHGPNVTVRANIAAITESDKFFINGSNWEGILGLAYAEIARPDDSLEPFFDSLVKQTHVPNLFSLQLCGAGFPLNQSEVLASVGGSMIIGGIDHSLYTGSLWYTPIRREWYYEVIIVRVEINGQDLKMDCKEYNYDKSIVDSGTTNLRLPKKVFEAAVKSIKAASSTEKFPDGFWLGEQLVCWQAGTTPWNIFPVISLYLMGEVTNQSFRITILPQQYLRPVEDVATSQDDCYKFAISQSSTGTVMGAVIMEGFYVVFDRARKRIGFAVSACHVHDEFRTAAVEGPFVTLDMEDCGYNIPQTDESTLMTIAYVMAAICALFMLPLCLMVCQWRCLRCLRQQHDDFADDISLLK

Experiment [3] concerns the target human CYP2C9, CYP2C9 (gene 1559) (UniProt P11712). Nature of the experiment: NVS_ADME_hCYP2C9: NovaScreen (NVS) CYP450-related Enzyme Activity (ADME) Assay for human CYP2C9 (AID 2283108). The method, boiled down:
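Recombinant human CYP2C9 expressed in SF9 cells, fluorogenic substrate, fluorescence read 0.75 h after dosing. Chemicals first run in duplicate at 10 uM, with actives followed in concentration series; loss of signal versus acetonitrile baseline.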

In experiment [4] the target is Cytochrome P450 2C19 (Homo sapiens) (UniProt P33261). In words: NVS_ADME_hCYP2C19: NovaScreen (NVS) CYP450-related Enzyme Activity (ADME) Assay for human CYP2C19 (AID 2283113).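 On AC50: potency for inhibition seen as loss of fluorescent signal.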 Summed up: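 Cell-free assay of recombinant human CYP2C19 expressed in insect cells, with a fluorogenic substrate; fluorescence intensity read 1 hour after dosing. Loss of signal relative to acetonitrile negative control indicates inhibition. Primary screen at 10 uM in duplicate, then concentration series.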

In experiment [5] the target is human Sirtuin 3 (SIRT3), SIRT3 (gene 23410) (UniProt Q9NTG7). Nature of the experiment: NVS_ENZ_hSIRT3: NovaScreen (NVS) Enzymatic Assay for human Sirtuin 3 (SIRT3) (AID 2283222). Summed up:
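Cell-free enzyme assay with recombinant protein and fluorescent substrate, product separated by electrophoretic mobility shift; read 1 hour after dosing. Screened in duplicate at 25 uM, then singleton concentration-response up to 50 uM; loss of signal versus DMSO.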

Experiment [6] deals with sheep Cyclooxygenase-1 (Cox1), PTGS1 (gene 443551) (UniProt P05979). Nature of the experiment: NVS_ENZ_oCOX1: NovaScreen (NVS) Enzymatic Assay for sheep Cyclooxygenase-1 (Cox1) (AID 2283239).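 Further: actives reduce cyclooxygenase activity so potencies are for inhibitors.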 Summed up:
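Cell-free colorimetric assay of enzyme activity in a native extract of ovine seminal vesicles. Absorbance was read 0.66 hour after compound addition. Loss of signal relative to the DMSO negative control was scored, with actives from the 25 uM duplicate primary screen retested in concentration series.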

The target in experiment [7] is human Ephrin type-A Receptor 1 (EphA1), EPHA1 (gene 2041) (UniProt P21709). In words: NVS_ENZ_hEphA1: NovaScreen (NVS) Enzymatic Assay for human Ephrin type-A Receptor 1 (EphA1) (AID 2283158).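 Further: activity is signal loss versus DMSO meaning EphA1 kinase inhibition.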 Summed up: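 Cell-free enzymatic assay with recombinant EphA1 and fluorescent substrate; product separated by electrophoretic mobility shift, fluorescence intensity read 1 hour after dosing. Loss of signal versus DMSO baseline; primary duplicate screen at 25 uM, actives followed to 50 uM top concentration.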
Chain of human Ephrin type-A Receptor 1 (EphA1), EPHA1 (gene 2041) (P21709 whole entry, looked up): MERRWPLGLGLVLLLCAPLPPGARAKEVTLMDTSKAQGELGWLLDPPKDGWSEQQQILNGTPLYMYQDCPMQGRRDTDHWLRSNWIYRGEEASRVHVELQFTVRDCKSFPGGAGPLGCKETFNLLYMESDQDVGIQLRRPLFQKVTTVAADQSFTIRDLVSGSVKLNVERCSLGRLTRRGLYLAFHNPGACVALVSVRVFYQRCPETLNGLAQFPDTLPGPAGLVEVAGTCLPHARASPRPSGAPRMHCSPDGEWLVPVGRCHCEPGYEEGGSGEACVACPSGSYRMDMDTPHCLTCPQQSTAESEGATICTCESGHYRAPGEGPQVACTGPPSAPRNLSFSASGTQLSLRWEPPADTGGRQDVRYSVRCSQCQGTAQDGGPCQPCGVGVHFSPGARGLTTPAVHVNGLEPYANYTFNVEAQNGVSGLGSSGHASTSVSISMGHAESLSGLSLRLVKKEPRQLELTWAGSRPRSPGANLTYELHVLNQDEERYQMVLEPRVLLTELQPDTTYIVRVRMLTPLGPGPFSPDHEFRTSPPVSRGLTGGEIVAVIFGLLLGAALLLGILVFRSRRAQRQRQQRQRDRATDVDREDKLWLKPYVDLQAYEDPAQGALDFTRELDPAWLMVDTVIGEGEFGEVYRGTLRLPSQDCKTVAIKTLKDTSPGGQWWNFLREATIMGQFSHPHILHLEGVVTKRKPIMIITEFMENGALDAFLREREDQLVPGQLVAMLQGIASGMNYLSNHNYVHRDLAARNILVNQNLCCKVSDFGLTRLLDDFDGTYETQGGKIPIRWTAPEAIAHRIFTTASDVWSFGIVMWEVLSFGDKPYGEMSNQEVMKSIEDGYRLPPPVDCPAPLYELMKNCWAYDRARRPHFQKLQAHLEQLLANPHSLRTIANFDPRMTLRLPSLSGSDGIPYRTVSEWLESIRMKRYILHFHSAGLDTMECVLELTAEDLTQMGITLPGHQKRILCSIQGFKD

Experiment [8] deals with Cytochrome P450 3A4 (Homo sapiens) (UniProt P08684). In words: NVS_ADME_hCYP3A4: NovaScreen (NVS) CYP450-related Enzyme Activity (ADME) Assay for human CYP3A4 (AID 2283110). Summed up: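 Recombinant CYP3A4 from insect cells, fluorescence enzyme read-out, 0.33 h after chemical addition. Acetonitrile = negative control/baseline. Primary HTS: 10 uM in duplicate; actives re-tested in concentration series.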

For experiment [9], the target named is human Dual Specificity Protein Phosphatase 3 (DUSP3), DUSP3 (gene 1845) (UniProt P51452). In words: NVS_ENZ_hDUSP3: NovaScreen (NVS) Enzymatic Assay for human Dual Specificity Protein Phosphatase 3 (DUSP3) (AID 2283152). The method, boiled down: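 Cell-free fluorescence-intensity enzyme activity assay with recombinant protein and substrate; loss of signal fitted relative to DMSO baseline. Primary screen in duplicate at 25 uM, actives then run in concentration series; measured 0 h after dosing.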
Chain of human Dual Specificity Protein Phosphatase 3 (DUSP3), DUSP3 (gene 1845) (P51452 whole entry, looked up): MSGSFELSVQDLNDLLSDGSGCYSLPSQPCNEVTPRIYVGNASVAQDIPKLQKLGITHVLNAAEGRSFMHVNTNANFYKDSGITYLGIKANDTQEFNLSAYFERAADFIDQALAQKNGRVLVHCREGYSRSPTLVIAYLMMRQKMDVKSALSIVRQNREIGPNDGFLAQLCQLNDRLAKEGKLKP

Experiment [10] deals with human Vascular Endothelial Growth Factor Receptor 1 (VEGFR1), FLT1 (gene 2321) (UniProt P17948). Nature of the experiment: NVS_ENZ_hVEGFR1: NovaScreen (NVS) Enzymatic Assay for human Vascular Endothelial Growth Factor Receptor 1 (VEGFR1) (AID 2283226). The method, boiled down: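 Kinase activity of recombinant human VEGFR1 was read by fluorescence after electrophoretic separation of product from substrate, 1 h post-dosing; initial duplicate single-point testing at 25 uM, followed by concentration-series follow-up, with DMSO as baseline.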

Experiment [11] deals with human Phosphodiesterase 10 (PDE10), PDE10A (gene 10846) (UniProt Q9Y233). Nature of the experiment: NVS_ENZ_hPDE10: NovaScreen (NVS) Enzymatic Assay for human Phosphodiesterase 10 (PDE10) (AID 2283195). The method, boiled down:
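Biochemical single-readout PDE10A assay, cell-free, extracted protein. Compounds first screened at 25 uM in duplicate, hits then titrated to 50 uM max. Activity measured after 1 h; loss-of-signal fitted against DMSO negative control.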

The target in experiment [12] is human Phosphoinositide 3-kinase alpha (PI3Ka), PIK3CA (gene 5290) (UniProt P42336). In words: NVS_ENZ_hPI3Ka: NovaScreen (NVS) Enzymatic Assay for human Phosphoinositide 3-kinase alpha (PI3Ka) (AID 2283196). The method, boiled down: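 Fluorescence/mobility-shift readout of substrate conversion by recombinant enzyme, 1 h post-dosing. Primary screen in duplicate at 25 uM; actives (e.g. ≥30% inhibition) retested in singleton concentration-response, top concentration 50 uM.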
Chain of human Phosphoinositide 3-kinase alpha (PI3Ka), PIK3CA (gene 5290) (P42336 whole entry, looked up): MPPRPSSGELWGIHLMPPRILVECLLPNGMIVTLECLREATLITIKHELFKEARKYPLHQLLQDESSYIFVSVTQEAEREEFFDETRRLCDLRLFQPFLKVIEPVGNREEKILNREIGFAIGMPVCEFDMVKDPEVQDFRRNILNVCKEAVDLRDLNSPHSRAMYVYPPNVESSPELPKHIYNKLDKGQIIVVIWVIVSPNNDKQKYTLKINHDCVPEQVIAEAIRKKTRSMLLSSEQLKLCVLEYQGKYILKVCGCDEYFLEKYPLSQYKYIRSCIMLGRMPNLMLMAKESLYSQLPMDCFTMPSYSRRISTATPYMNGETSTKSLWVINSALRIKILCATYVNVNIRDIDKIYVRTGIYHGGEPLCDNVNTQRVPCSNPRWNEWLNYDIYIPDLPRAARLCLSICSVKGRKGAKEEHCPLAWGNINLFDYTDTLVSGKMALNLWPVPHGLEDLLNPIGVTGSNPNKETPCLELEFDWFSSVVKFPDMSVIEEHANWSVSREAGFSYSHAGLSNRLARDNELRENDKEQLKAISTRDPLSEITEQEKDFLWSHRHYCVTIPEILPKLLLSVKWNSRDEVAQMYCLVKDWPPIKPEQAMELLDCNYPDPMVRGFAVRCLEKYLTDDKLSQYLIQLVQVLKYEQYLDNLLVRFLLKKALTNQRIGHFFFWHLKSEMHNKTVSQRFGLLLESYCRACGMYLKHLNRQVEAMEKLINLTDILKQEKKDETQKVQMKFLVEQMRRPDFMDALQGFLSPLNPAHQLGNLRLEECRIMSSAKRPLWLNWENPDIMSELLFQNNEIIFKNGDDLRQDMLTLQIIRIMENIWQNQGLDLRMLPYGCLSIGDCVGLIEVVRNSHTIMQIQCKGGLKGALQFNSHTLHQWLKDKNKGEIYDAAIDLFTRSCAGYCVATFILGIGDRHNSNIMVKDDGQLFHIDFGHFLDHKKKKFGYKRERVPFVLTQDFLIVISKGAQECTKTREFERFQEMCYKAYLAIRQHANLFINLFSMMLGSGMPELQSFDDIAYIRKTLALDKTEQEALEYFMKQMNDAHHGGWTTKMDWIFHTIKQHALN

Experiment [13] addresses rat CYP2A1, Cyp2a1 (gene 24894) (UniProt P11711). In words: NVS_ADME_rCYP2A1: NovaScreen (NVS) CYP450-related Enzyme Activity (ADME) Assay for rat CYP2A1 (AID 2283114; active means hit-call score of the fitted dose curve at least 0.9, where 1 is the maximum; inactive means score below 0.9). Summed up: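 Cell-free fluorescence enzyme-activity read on recombinant rat CYP2A1, taken 0.75 h post-dosing. Compounds were screened in duplicate at 10 uM, then hits tested in concentration series (max 20 uM); inhibition scored relative to acetonitrile baseline.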

The target of experiment [14] is human Matrix Metalloproteinase-9 (MMP9), MMP9 (gene 4318) (UniProt P14780). Nature of the experiment: NVS_ENZ_hMMP9: NovaScreen (NVS) Enzymatic Assay for human Matrix Metalloproteinase-9 (MMP9) (AID 2283190).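 Further: cell-free recombinant MMP9 protease activity read by fluorescent substrate signal; active means inhibition seen as loss of fluorescence signal versus DMSO.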 The method, boiled down: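 Extracted enzyme, fluorescent substrate, 1 h post-dose read. Single conc 25 uM in duplicate, then concentration series for actives. Activity = signal loss relative to DMSO negative control.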

In experiment [15] the target is rat CYP2A2, Cyp2a2 (gene 24895) (UniProt P15149). In words: NVS_ADME_rCYP2A2: NovaScreen (NVS) CYP450-related Enzyme Activity (ADME) Assay for rat CYP2A2 (AID 2283116). The method, boiled down: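 Compounds first tested in duplicate at 10 uM, then in singleton concentration series up to 20 uM when over threshold. Activity of the recombinant enzyme read by fluorescence at 0.2 h, normalised to acetonitrile vehicle.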

Chain of human CYP2C9, CYP2C9 (gene 1559) (P11712 whole entry, looked up): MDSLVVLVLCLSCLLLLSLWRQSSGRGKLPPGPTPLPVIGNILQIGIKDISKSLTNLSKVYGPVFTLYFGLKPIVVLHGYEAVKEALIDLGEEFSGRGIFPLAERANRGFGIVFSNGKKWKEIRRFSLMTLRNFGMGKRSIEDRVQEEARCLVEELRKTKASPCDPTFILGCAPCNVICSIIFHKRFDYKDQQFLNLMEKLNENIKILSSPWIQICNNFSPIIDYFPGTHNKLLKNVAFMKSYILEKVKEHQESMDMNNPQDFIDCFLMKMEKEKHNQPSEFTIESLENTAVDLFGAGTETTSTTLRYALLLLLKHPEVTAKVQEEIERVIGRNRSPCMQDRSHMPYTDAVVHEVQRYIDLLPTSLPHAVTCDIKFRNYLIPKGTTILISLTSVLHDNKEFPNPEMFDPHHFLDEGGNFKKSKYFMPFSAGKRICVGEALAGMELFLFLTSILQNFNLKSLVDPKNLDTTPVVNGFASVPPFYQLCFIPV
Chain of human Phosphodiesterase 10 (PDE10), PDE10A (gene 10846) (Q9Y233 whole entry, looked up): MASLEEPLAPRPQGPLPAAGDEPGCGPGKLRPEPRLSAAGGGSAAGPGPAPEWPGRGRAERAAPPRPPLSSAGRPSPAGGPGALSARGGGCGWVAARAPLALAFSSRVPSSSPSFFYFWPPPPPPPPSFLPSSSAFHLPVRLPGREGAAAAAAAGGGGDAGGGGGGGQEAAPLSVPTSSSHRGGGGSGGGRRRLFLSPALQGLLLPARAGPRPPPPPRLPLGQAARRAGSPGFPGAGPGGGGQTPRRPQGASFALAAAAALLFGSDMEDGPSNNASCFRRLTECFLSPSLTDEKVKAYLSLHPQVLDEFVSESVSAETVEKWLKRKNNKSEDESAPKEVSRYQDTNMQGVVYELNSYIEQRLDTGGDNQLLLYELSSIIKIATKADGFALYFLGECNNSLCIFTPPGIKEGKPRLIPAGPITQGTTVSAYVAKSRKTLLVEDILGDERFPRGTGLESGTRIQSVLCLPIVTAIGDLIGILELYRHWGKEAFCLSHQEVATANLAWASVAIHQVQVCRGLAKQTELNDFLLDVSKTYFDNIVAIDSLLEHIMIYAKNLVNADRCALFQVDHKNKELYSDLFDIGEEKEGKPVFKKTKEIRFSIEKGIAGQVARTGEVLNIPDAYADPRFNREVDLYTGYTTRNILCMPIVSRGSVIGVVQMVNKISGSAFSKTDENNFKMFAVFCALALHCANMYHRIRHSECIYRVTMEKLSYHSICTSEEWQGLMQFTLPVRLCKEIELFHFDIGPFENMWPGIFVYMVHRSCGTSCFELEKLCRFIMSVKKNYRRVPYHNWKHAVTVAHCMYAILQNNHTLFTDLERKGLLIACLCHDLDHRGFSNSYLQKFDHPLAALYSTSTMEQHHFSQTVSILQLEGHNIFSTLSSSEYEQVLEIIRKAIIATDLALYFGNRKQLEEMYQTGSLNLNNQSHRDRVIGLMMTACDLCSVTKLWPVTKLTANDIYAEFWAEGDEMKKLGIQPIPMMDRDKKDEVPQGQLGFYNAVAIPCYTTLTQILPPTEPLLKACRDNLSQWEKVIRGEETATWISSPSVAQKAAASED
Chain of human Caspase 5 (CASP5), CASP5 (gene 838) (P51878 whole entry, looked up): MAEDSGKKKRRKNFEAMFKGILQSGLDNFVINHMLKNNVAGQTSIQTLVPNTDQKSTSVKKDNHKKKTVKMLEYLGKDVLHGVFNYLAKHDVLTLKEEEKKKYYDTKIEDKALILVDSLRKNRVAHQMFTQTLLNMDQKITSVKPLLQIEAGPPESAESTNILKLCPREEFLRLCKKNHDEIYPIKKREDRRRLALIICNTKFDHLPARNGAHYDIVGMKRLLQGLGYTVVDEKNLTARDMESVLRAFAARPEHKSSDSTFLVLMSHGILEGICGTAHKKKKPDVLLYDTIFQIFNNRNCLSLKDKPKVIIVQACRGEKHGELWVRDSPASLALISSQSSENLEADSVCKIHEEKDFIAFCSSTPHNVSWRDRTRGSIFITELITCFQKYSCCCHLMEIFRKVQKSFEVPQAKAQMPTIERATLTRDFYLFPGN

As to `CCCC[O][Al]([O]CCCC)[O]CCCC`, in experiment [1], the AC50 was 0.138 µM (active). Also, the compound was called inactive in experiment [2].

Turning to `CS(=O)(=O)OCCCCOS(C)(=O)=O`, the half-maximal activity concentration (AC50) in experiment [3] was 16 µM (active). Moreover, the compound was classed as inactive in experiment [4], in experiment [5] and in [6].

`CC(=O)C(C)O` (stereo not drawn): the result in experiment [7] was inactive.

Take `CCCCOC(=O)CCCCCCCC(=O)OCCCC`: in [8], the AC50 is 3.8 µM (active). In addition, the compound was called inactive in experiment [9].

Take `C1CCCCC1`: the call in experiment [8] was inactive.

In the case of `CN(C)C(=S)SC(=S)N(C)C`, the concentration at half-maximal activity (AC50) in [4] is 1.03 µM (active); in [9] it was 0.326 µM (active). Besides, the result in [10] was inactive.

Take `CCCCCCCCCCCCCCCC(=O)OC/C=C(C)/C=C/C=C(C)/C=C/C1=C(C)CCCC1(C)C`: the AC50 in experiment [1] was 5.57 µM (active); in experiment [9] it was 25 µM (active); in experiment [6], 42.8 µM (active).

Turning to `CCC(C)c1cc([N+](=O)[O-])cc([N+](=O)[O-])c1OC(=O)OC(C)C` (stereo not drawn), the AC50 in experiment [7] was 14 µM (active). Further, in experiment [11], the call was inactive.

As to `CCCCCCOCCOCCO`, the AC50 in [3] was 0.238 µM (active). Besides, in experiment [12], the call was inactive.

For `C=Cc1ccc(C)cc1`, the compound was called inactive in [13].

Consider `C=C(C)C(=O)OCC(CC)(COC(=O)C(=C)C)COC(=O)C(=C)C`, for which the AC50 was 17.1 µM (active) in experiment [2], 12.4 µM (active) in experiment [9] and 0.749 µM (active) in experiment [14].

As to `CCCCCC(C)=O`, the outcome in experiment [2] was inactive.

For the compound `CC1(C)C(=O)N(Cl)C(=O)N1Br`, the AC50 in [15] was 5.02 µM (active).

With `CCCCSCCCC`, the result in experiment [7] was inactive. In addition, in experiment [11], the AC50 is 1 µM (active).

Consider `NC(=S)NNC(N)=S`, for which the AC50 in experiment [9] is 4.96 µM (active); in experiment [14], 3.45 µM (active). For the same compound, in experiment [12], the result was inactive.

As for `C=C(C)[C@H]1CC=C(C)C(=O)C1`, the AC50 in experiment [3] is 0.597 µM (active). The outcome in experiment [11] was inactive.

Take `c1ccc2cc(Nc3ccc(Nc4ccc5ccccc5c4)cc3)ccc2c1`: the compound was called inactive in experiment [1] and in [7]. Besides, the half-maximal activity concentration (AC50) in [2] was 13.1 µM (active); in experiment [9], 22.4 µM (active); in experiment [12], 17.6 µM (active).
